This is part of a sample that, as a whole, favours compounds with a hit. Of some 83,000 tested, about 20% had one in any assay.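 Negative percent growth values reflect cell death: -40 means 40% of the cells present at the start died, and -100 means all died.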 Values without a mark were called inactive. The source made the active and inactive calls. Rule for the calls: active = growth percent below 10; inactive = the rest.
Key:
Assay in all cases: NCI-60 one-dose screen, 48 h (100 = growth as untreated, 0 = no growth, -100 = all killed)
Settings in all cases: 10 µM unless noted
DU-145 prostate = test system: DU-145 prostate
K-562 leukemia = test system: K-562 leukemia
MALME-3M melanoma = test system: MALME-3M melanoma
MDA-MB-231 breast = test system: MDA-MB-231 breast
RXF 393 renal = test system: RXF 393 renal
SF-295 CNS = test system: SF-295 CNS
SF-539 CNS = test system: SF-539 CNS
UACC-257 melanoma = test system: UACC-257 melanoma
M14 melanoma = test system: M14 melanoma
SF-268 CNS = test system: SF-268 CNS

Q: For `Cc1ccc(Cc2c(C=O)nc(N)[nH]c2=O)c2ccccc12`, which growth (DU-145 prostate) is on record?
A: Its growth is 113%.

Q: And the growth (K-562 leukemia)?
A: Its growth is 107%.

Q: What about the growth (MALME-3M melanoma) of the same compound?
A: The growth was 98.2%.

Q: And the growth (MDA-MB-231 breast)?
A: The growth was 107%.

Q: And the growth (RXF 393 renal)?
A: Its growth is 106%.

Q: What about the growth (SF-295 CNS) of the same compound?
A: The growth was 118%.

Q: What about the growth (SF-539 CNS) of the same compound?
A: The growth was 102%.

Q: What about the growth (UACC-257 melanoma) of the same compound?
A: The growth was 93.2%.

Q: And the growth (M14 melanoma)?
A: Its growth is 101%.

Q: What does the source list for `Fc1ccc(CNCCNc2ncnc3c2cnn3-c2ccccc2)cc1`?
A: growth (DU-145 prostate): 114%; growth (K-562 leukemia): 83.3%; growth (MALME-3M melanoma): 92.4%; growth (MDA-MB-231 breast): 79%; growth (RXF 393 renal): 74.6%; growth (SF-268 CNS): 92.3%; growth (SF-539 CNS): 100%; growth (UACC-257 melanoma): 85.6%; growth (M14 melanoma): 103%

Q: For `COc1cc(-c2nn(-c3cccc(NC(=O)Nc4cccc(C(F)(F)F)c4)c3)cc2-c2ccncc2)ccc1Cl`, which growth (DU-145 prostate) is on record?
A: Its growth is 9.75% (active).

Q: And the growth (K-562 leukemia)?
A: Its growth is 1.6% (active).

Q: And the growth (MALME-3M melanoma)?
A: Its growth is -32.1% (active).

Q: What about the growth (MDA-MB-231 breast) of the same compound?
A: The growth was -28.8% (active).

Q: What about the growth (RXF 393 renal) of the same compound?
A: Its growth is -69.8% (active).

Q: And the growth (SF-268 CNS)?
A: Its growth is 2.35% (active).

Q: What about the growth (SF-539 CNS) of the same compound?
A: Its growth is -34.2% (active).

Q: What about the growth (UACC-257 melanoma) of the same compound?
A: Its growth is -52.9% (active).

Q: What about the growth (M14 melanoma) of the same compound?
A: The growth was -61.5% (active).

Q: Which results are given for `CC(=O)Nc1ccc(S(=O)(=O)n2ccc(-c3ccc4c(c3)CCC(C)(C)O4)n2)cc1`?
A: growth (DU-145 prostate): 83.5%; growth (K-562 leukemia): 36.7%; growth (MALME-3M melanoma): 82.5%; growth (MDA-MB-231 breast): 88.6%; growth (SF-268 CNS): 77.3%; growth (SF-295 CNS): 60.2%; growth (SF-539 CNS): 73.8%; growth (UACC-257 melanoma): 46%; growth (M14 melanoma): 64.7%

Q: Which results are given for `Cc1ccc(-c2cc3nc(-c4ccccc4)nc(C(Cl)Cl)n3n2)cc1`?
A: growth (DU-145 prostate): -93.9% (active); growth (K-562 leukemia): 20.2%; growth (MALME-3M melanoma): -3.1% (active); growth (MDA-MB-231 breast): -49.7% (active); growth (SF-268 CNS): -56.6% (active); growth (SF-295 CNS): -69.8% (active); growth (SF-539 CNS): -60.4% (active); growth (UACC-257 melanoma): 18.3%; growth (M14 melanoma): 96.2%

Q: With `c1ccc(-c2nc(N3CCNCC3)c3nc(-c4ccccc4)oc3n2)cc1` as the compound, how does the growth (DU-145 prostate) read?
A: The growth was -63.2% (active).

Q: What about the growth (K-562 leukemia) of the same compound?
A: Its growth is -10.7% (active).

Q: What about the growth (MALME-3M melanoma) of the same compound?
A: Its growth is 91.8%.

Q: And the growth (MDA-MB-231 breast)?
A: The growth was -81% (active).

Q: And the growth (SF-268 CNS)?
A: Its growth is 36.1%.

Q: And the growth (SF-295 CNS)?
A: Its growth is 91.2%.

Q: And the growth (SF-539 CNS)?
A: Its growth is -40% (active).

Q: And the growth (UACC-257 melanoma)?
A: Its growth is 105%.

Q: And the growth (M14 melanoma)?
A: The growth was 99.7%.

Q: With `O=C(Nc1cccc(-n2cc(-c3ccncc3)c(-c3ccc(Cl)c(O)c3)n2)c1)c1ccc(N2CCOCC2)c(C(F)(F)F)c1` as the compound, how does the growth (DU-145 prostate) read?
A: The growth was 52.7%.

Q: What about the growth (K-562 leukemia) of the same compound?
A: The growth was 7.96% (active).

Q: What about the growth (MALME-3M melanoma) of the same compound?
A: Its growth is 10.7%.

Q: What about the growth (MDA-MB-231 breast) of the same compound?
A: The growth was 23.4%.

Q: And the growth (RXF 393 renal)?
A: Its growth is -26% (active).

Q: What about the growth (SF-268 CNS) of the same compound?
A: Its growth is 55.5%.

Q: What about the growth (SF-539 CNS) of the same compound?
A: The growth was 41.6%.

Q: And the growth (UACC-257 melanoma)?
A: The growth was 38.9%.

Q: And the growth (M14 melanoma)?
A: The growth was 22.7%.

Q: What does the source list for `Cc1c(C(=N)C(C#N)C#N)c(=N)oc2c1ccc1ccccc12`?
A: growth (DU-145 prostate): 103%; growth (K-562 leukemia): 72.8%; growth (MALME-3M melanoma): 111%; growth (MDA-MB-231 breast): 97.9%; growth (SF-268 CNS): 88.4%; growth (SF-295 CNS): 96.5%; growth (SF-539 CNS): 94.1%; growth (UACC-257 melanoma): 60.6%; growth (M14 melanoma): 88%

From PubChem BioAssay (NCI)
